Screens deposited in PubChem by National Center for Advancing Translational Sciences (NCATS).
Compounds with a hit are over-represented: about 1.9% of the library has one in this group of screens.
LDHA inh: blocks human lactate dehydrogenase A | P00338 | purified LDHA, NADH/diaphorase-resazurin fluorescence; hits give low values | activity change, % (values are at about 110 or 230 µM) | actives 0.15% (n = 480,000) | AID 1347041; in the data active means activity change below about -30%; inconclusive means mostly about -25% to -30%;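 further: plate controls were DMSO wells for no effect and wells without enzyme for full effect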
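Human LDH5 (2 nM) was incubated with 0.06 mM NADH and 0.2 mM pyruvate for 5 min at room temperature in Tris pH 7.4. Remaining NADH was coupled through diaphorase/resazurin, and resorufin fluorescence was read at 0 and 20 min.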
aSyn yeast inh: alpha-synuclein toxicity inhibition in yeast; AID 652106; Potency, µM (top dose mostly 46.1 µM), for the others: top-dose growth rescue (activation), actives largely listed as activators; Yeast expressing alpha-synuclein, growth rescue, BacTiter-Glo, 24 h; actives 0.14% (n = 370,000); further: potency means the concentration at half of the fitted maximal effect; % of control where 0% means no effect; nearly all actives have a fitted effect of over 65% in size
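Readout is rescue of growth in alpha-synuclein-expressing yeast, so inhibitors of toxicity appear as activators. Growth after 24 hr at 30 deg C in galactose medium is quantified by luminescence.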
FUS yeast rescue: FUS proteinopathy suppression in yeast. actives 0.24% (n = 390,000). S. cerevisiae FUS-expressing, growth rescue, OD600, 24 h. Potency, µM (top dose mostly 76.6 µM), actives largely listed as activators. AID 1347120;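 further: potency means the concentration at half of the fitted maximal effect; plate controls were DMSO vehicle for no effect and reference control for full effect; nearly all actives have a fitted effect of over 55% in size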
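Cultures pregrown in 2.5% raffinose medium are shifted to minimal medium containing 2% galactose to express toxic FUS. Compounds are tested at several concentrations. After 24hr at 30C, growth is quantified at 600 nm absorbance.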
Abeta rescue: A-beta toxicity reversal in yeast. Potency, µM (series often up to 46.1 µM), hits mostly activators. yeast expressing A-beta42, growth rescue, OD600, 48 h; response scale: 0% DMSO, 100% iron-clioquinol control. actives 0.063% (n = 410,000); further: potency means the concentration at half of the fitted maximal effect; nearly all actives have a fitted effect of over 55% in size
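Yeast growth medium received pinned compounds, then yeast cells expressing toxic A-beta were added; plates incubated at 30 C for 48 hr. Growth read as absorbance at 600 nm, normalized to DMSO and equimolar FeCl3 plus clioquinol controls.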
TDP43 rescue: rescues yeast growth from TDP-43 toxicity; TDP-43 expressing yeast growth rescue, BacTiter-Glo, 24 h; actives 1.8% (n = 410,000); AID 652104; Potency, µM (top dose mostly 46.1 µM), for inactives: at the top dose growth rescue (activation), usual class: activators; further: potency means the concentration at half of the fitted maximal effect; % of control where 0% means no effect; nearly all actives have a fitted effect of over 50% in size
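Galactose-induced TDP-43 yeast, OD600=0.02, compound pinned; 24 hr, 30 deg C; BacTiter-Glo luminescence for growth. Inhibitors of TDP-43 toxicity read as activators.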
PTHR1 ag: agonists of human PTHR1 parathyroid hormone receptor | Q03431 | AID 743266 | Potency, µM (titrated, usually from 115 µM), without a hit: top-dose activation, hits mostly activators | actives 0.075% (n = 410,000) | HEK293 GP2 PTHR1 cells, GloSensor cAMP luminescence, 1 h; further: potency means the concentration at half of the fitted maximal effect; nearly all actives have a fitted effect of over 55% in size
Target sequence (Q03431 whole entry, looked up): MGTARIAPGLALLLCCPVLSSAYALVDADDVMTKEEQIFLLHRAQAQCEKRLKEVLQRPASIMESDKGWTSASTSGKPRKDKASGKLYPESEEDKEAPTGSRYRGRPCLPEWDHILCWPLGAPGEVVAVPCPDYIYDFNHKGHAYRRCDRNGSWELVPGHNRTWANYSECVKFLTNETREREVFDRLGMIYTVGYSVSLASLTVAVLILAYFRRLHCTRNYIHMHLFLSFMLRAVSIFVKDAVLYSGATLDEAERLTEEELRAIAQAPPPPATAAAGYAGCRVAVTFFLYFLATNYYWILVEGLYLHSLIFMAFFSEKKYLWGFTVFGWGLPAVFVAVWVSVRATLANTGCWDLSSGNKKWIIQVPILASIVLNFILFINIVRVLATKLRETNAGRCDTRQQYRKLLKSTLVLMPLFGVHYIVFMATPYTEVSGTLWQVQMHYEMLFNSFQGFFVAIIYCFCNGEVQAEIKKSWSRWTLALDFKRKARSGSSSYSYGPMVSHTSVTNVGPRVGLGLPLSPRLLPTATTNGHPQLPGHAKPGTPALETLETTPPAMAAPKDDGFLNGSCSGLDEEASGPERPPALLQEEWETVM
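HEK-293-derived GP2 cells expressing PTHR1 and a GloSensor cAMP reporter, 3,000/well, plated overnight, given luciferin plus IBMX (each 0.5 mM as added) for 1 h at 37 °C, then compound for 1 h at 37 °C. Luminescence was read after 15 min at room temperature.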
The depositor's hits bear a star; i = inactive; ? = inconclusive; / = no result shown; [ ] = remark or other dose. Unless noted, the call rests on the fitted dose curve; in most records, active means well fitted curve in the direction sought with a large enough effect; inconclusive means small, poorly fitted or top-dose-only effect, or another doubt; inactive means no such curve, though single readings can be large; an effect the other way counts as inactive or inconclusive.

SMILES	LDHA inh	aSyn yeast inh	FUS yeast rescue	Abeta rescue	TDP43 rescue	PTHR1 ag
CC(NS(=O)(=O)c1cccs1)c1ccccn1 (stereo not given)	5	/	/	/	/	/
COc1ccc(-c2ccc(C(=O)N3CCOCC3)c3occc23)c(C)c1	-13	?	i	i	10µM*	-51%
CC(=O)O/N=C1\C(=O)N(Cc2ccc(C)cc2)c2ccccc21	-4	21%	i	i	18%	i
Nc1cc(Sc2ccccn2)cc([N+](=O)[O-])c1	11	/	/	/	/	/
Cc1[nH]c2ccc(C(=O)Nc3ccc(-c4nccs4)cc3)cc2c1C	-4	/	/	/	/	/
CCCN1C(=O)/C(=C/c2ccc(N3CCCC3)c(C)c2)NC1=S	2	-16%	i	i	3.2µM*	-1%[57.5 µM]
Cc1ccc(Cl)cc1N1CCN(C(=O)c2ccc(CS(=O)Cc3ccc(Cl)cc3)o2)CC1 (stereo not given)	-1	?	?	i	20µM*	-27%
CCCCn1c(=O)[nH]c(=O)c2c1nc(-c1ccc(OC)c(C)c1)n2C	-7	/	/	/	/	/
O=C(NCCc1ccccc1)c1ccc(-c2ccc(F)cc2)o1	-6	0%	i	i	20µM*	i
Cc1ccc(S(=O)(=O)Nc2ccc(Nc3nccn4c(-c5ccc6ccccc6c5)cnc34)cc2)cc1	-87*	2%	?	i	26%	i
C=CCSc1nnc(-c2sc(-c3ccccc3)nc2C)n1C	0	/	i	i	16µM*	-15%
CC(NC(=O)Cn1nc(-c2ccc(F)cc2)oc1=O)c1ccc(Br)cc1 (stereo not given)	1	/	/	/	/	/
Cc1ccccc1-c1nnc(C2CCN(S(=O)(=O)c3ccc(Cl)cc3)CC2)o1	-2	/	i	i	13%[9.22 µM]	i
O=C(NC(=S)NCc1ccccc1Cl)c1cccs1	-5	-14%	/	i	18µM*	-50%
O=C1CSc2ccc(S(=O)(=O)N3CCCC3)cc2N1	9	/	/	/	/	/
CCOc1ccccc1NC(=O)c1ccccc1NC(=O)c1ccco1	-9	-4%	i	i	15%	-14%
Cc1cc(C)n2nc(SCc3ccc(F)cc3Cl)nc2n1	-5	-17%	i	i	11µM*	i
Cc1ccc(NC(=O)C2CCN(c3cnc4ccccc4n3)CC2)cc1Cl	11	/	/	/	/	/
C/C=C/Cn1c(SCc2ccc(F)cc2)nc2c1c(=O)[nH]c(=O)n2C	0	/	/	/	/	/
COc1cc(S(=O)(=O)NCc2ccc3c(c2)OCO3)ccc1Cl	-5	-10%	i	i	13µM*	-16%
CC(=O)N1CCN(c2nc(-c3cccs3)nc3ccccc23)CC1	1	-2%	i	i	-17%	i
Cn1c(/C=C/c2c[nH]c3ccccc23)nc2ccccc2c1=O	-15	/	/	/	/	/
NC(=S)N/N=C/c1cccc(/C=N/NC(N)=S)c1	-6	-6%	i	i	-8%	i
CCOc1ccc(C(C(=O)NC2CCCC2)N(CCCO)C(=O)c2ccc(-c3ccccc3)[nH]2)cc1 (stereo not given)	-9	0%	35µM*	i	-13%	-19%
COc1cccc(CN2C(=O)[C@@H]3Cc4c([nH]c5ccccc45)C(C)(C)N3C2=O)c1	-5	/	?	10µM*	/	-41%
SMILES	LDHA inh	aSyn yeast inh	FUS yeast rescue	Abeta rescue	TDP43 rescue	PTHR1 ag
COC(=O)C1(NC(=O)COc2cc(Cl)ccc2Cl)CCCCCC1	-31*	/	/	/	/	/
CC1CCC(N2CCN(S(C)(=O)=O)CC2)CC1 (stereo not given)	-34*	-4%	i	i	-14%	-11%[57.5 µM]
O=[N+]([O-])c1cc(C(F)(F)F)ccc1Oc1cccnc1[N+](=O)[O-]	11	-2%	i	i	-7%[0.397 µM]	-13%
C=CCn1cnc2c(nnn2-c2cc(C)cc(C)c2)c1=O	-1	2%	i	i	11µM*	i
Cc1cc(=O)n2c(nc3ccccc32)[nH]1	-4	0%	i	i	-10%	32µM*
O=C(Nc1cccnc1N1CCCCC1)c1cc(C2CC2)[nH]n1	-3	/	/	/	/	/
